Reference: PubChem BioAssay (NCI)
About 83,000 compounds went through this panel and 20% of them were active in at least one assay; those are over-represented in the sample as a whole.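 How to read the values: 0–100, growth inhibition (40 = 60% inhibited); 0, no net growth; -100 to 0, cell death (-40 = 40% of starting cells died; -100 = all dead).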 Calls of active or inactive are those of the source. The calls were made as follows: active = growth percent below 10; inactive = the rest.

These compounds were tested on SNB-75 CNS (assay: NCI-60 one-dose screen, 48 h (100 = growth as untreated, 0 = no growth, -100 = all killed)). Settings: 10 µM unless noted.

Row | SMILES | growth
1 | COc1ccc(C(=O)C2C(C#N)C(C#N)C3c4ccccc4C=CN23)cc1 (stereo not given) | 74.8% (inactive)
2 | O=C(C[n+]1cccc2ccccc21)c1ccc(O)c(O)c1 | 66% (inactive)
3 | COc1ccc(C(=O)c2nc3ccccc3n2CC(=O)c2ccc(F)cc2)cc1 | 59.6% (inactive)
4 | CC(=O)[C@@H]1CC[C@]2(CO)CC[C@]3(C)[C@H](CC[C@@H]4[C@@]5(C)CCCNC(C)(C)[C@@H]5CC[C@]43C)[C@@H]12 | 86% (inactive)
5 | NS(=O)(=O)c1ccc(CCN2C(=O)C=CC2=O)cc1 | 99.3% (inactive)
6 | Nc1ccccc1NC(=O)c1ccc(-n2nc(-c3ccccc3)c3ccccc32)cc1 | 38.4% (inactive)
7 | N#CC1C(C#N)C2c3ccccc3C=CN2C1C(=O)c1ccc(Br)cc1 (stereo not given) | 90.5% (inactive)
8 | O=C(CNCCN1CCOCC1)N1c2cccc3cccc(c23)N(C(=O)CNCCN2CCOCC2)C1c1cn(-c2ccccc2)nc1-c1cccc([N+](=O)[O-])c1 | 57.9% (inactive)
9 | C=C(C)[C@@H]1CC[C@]2(C(=O)N[C@H](CO)Cc3ccccc3)CC[C@]3(C)[C@H](CC[C@@H]4[C@@]5(C)CCCNC(C)(C)[C@@H]5CC[C@]43C)[C@@H]12 | -95.1% (active)
10 | O=C1c2cccc3c(-c4ccc5c(c4)ncn5C4CCCCC4)ccc(c23)C(=O)N1CCO | 86.6% (inactive)
11 | O=C(/C(=C\c1ccc([N+](=O)[O-])cc1)S(=O)Cc1ccc(F)cc1)c1ccc(F)cc1 (stereo not given) | 72.1% (inactive)
12 | NNC(=O)c1ccc(-n2nc(-c3ccccc3)c3ccccc32)cc1 | 53.6% (inactive)

These compounds were tested on SNB-19 CNS in the same assay as above. Settings: 10 µM unless noted.

Row | SMILES | growth
13 | NC(=O)CSSCC(N)=O | 101% (inactive)
14 | C=C(C)[C@@H]1CC[C@]2(C(=O)N3CCN(C)CC3)CC[C@]3(C)[C@H](CC[C@@H]4[C@@]5(C)CC[C@H](O)C(C)(C)[C@@H]5CC[C@]43C)[C@@H]12 | -52% (active)
15 | O=C1Nc2cc(Cl)ccc2/C1=C\c1c(-c2ccc(F)cc2)nc2ccccn12 | 22.2% (inactive)
16 | CCc1ccc(-c2cn3ccnc3c(-c3ccc4ncn(Cc5ccccc5)c4c3)n2)cc1 | 79.1% (inactive)
17 | CCOC(=O)c1cc(C(=O)c2ccc(OC)c(OC)c2)n2ccc(/C=C/c3cc[n+](CC(=O)c4ccc(OC)c(OC)c4)cc3)cc12 | 90.6% (inactive)
18 | COc1cc(/C=C\c2cc(OC)c(OC)c(OC)c2)cc(NC(=O)/C=C/c2cc(OC)c(OC)c(OC)c2)c1OC | 72% (inactive)
19 | CN1C(N2CCN(S(=O)(=O)c3ccccc3)CC2)=NS(=O)(=O)c2ccccc21 | 104% (inactive)
20 | O=C1Nc2ccccc2/C1=C\c1c(-c2ccc(F)cc2)nc2ccccn12 | 77.7% (inactive)
21 | OCc1cnc2ccccc2c1NC1CCCCCC1 | 94.4% (inactive)
22 | Oc1c(Cl)cc(Cl)c(Cl)c1CNCCNCc1c(O)c(Cl)cc(Cl)c1Cl | 15.9% (inactive)
23 | CN1[C@@H]2CC[C@H]1/C(=C\c1ccccc1)C(=O)/C2=C/c1ccccc1 | 47.1% (inactive)
24 | O=C1c2c(c3c4cccc(F)c4[nH]c3c3ccc4ccccc4c23)C(=O)N1O | 30.2% (inactive)
25 | CN(C)CCC(=O)c1ccc([N+](=O)[O-])cc1 | 107% (inactive)
26 | Cc1ccc(-c2nc3ccccn3c2/C=C2/C(=O)Nc3cc(Cl)ccc32)cc1 | 87.5% (inactive)
27 | CC(=O)[C@@H]1CC[C@]2(C(N)=O)CC[C@]3(C)[C@H](CC[C@@H]4[C@@]5(C)CCCNC(C)(C)[C@@H]5CC[C@]43C)[C@@H]12 | 86.2% (inactive)
28 | CC(C)N1C(=O)S/C(=C2/SC(=O)N(C(C)C)C2=O)C1=O | 93.3% (inactive)
29 | NS(=O)(=O)c1ccc(CCN2C(=O)C3C(C2=O)C2(Cl)C(Cl)=C(Cl)C3(Cl)C2(Cl)Cl)cc1 (stereo not given) | 101% (inactive)
30 | Nc1c(S(=O)(=O)O)cc2c3c(cccc13)C(=O)OC2=O | 99.7% (inactive)
31 | O=C(CCN1CCCC1)c1ccc([N+](=O)[O-])cc1 | 116% (inactive)

Row | SMILES | growth
32 | O=C1Nc2ccc(F)cc2/C1=C\c1c(-c2ccccc2)nc2ccccn12 | 75.4% (inactive)
33 | O=Cc1ccc(-c2cn3ccnc3c(-c3ccc4ncn(Cc5ccccc5)c4c3)n2)cc1 | 85.6% (inactive)
34 | N#C/C(=C\c1ccc(C(F)(F)F)cc1)c1cc2ccccc2[nH]1 | 102% (inactive)
35 | O=C1c2cccc3c(-c4ccc5c(c4)ncn5C4CCCCC4)ccc(c23)C(=O)N1c1nc2ccccc2s1 | 94.6% (inactive)
36 | Cc1cccc(-c2cn3ccnc3c(-c3ccc4ncn(Cc5ccccc5)c4c3)n2)c1 | 97.4% (inactive)
37 | CCOC(=O)C1=C(CCl)NC(=O)NC1c1ccc2c(c1)OCO2 (stereo not given) | 64.4% (inactive)
38 | CCCN1[C@@H]2CC[C@H]1/C(=C\c1ccc(OC)c(OC)c1)C(=O)/C2=C/c1ccc(OC)c(OC)c1 | 56.7% (inactive)
39 | COc1ccc(C(=O)C2C(C#N)C(C#N)C3c4ccccc4C=CN23)cc1 (stereo not given) | 85.4% (inactive)
40 | O=C(C[n+]1cccc2ccccc21)c1ccc(O)c(O)c1 | 74.5% (inactive)
41 | COc1ccc(C(=O)c2nc3ccccc3n2CC(=O)c2ccc(F)cc2)cc1 | 95.6% (inactive)
42 | CC(=O)[C@@H]1CC[C@]2(CO)CC[C@]3(C)[C@H](CC[C@@H]4[C@@]5(C)CCCNC(C)(C)[C@@H]5CC[C@]43C)[C@@H]12 | 99.1% (inactive)
43 | NS(=O)(=O)c1ccc(CCN2C(=O)C=CC2=O)cc1 | 107% (inactive)
44 | Nc1ccccc1NC(=O)c1ccc(-n2nc(-c3ccccc3)c3ccccc32)cc1 | 78.8% (inactive)
45 | N#CC1C(C#N)C2c3ccccc3C=CN2C1C(=O)c1ccc(Br)cc1 (stereo not given) | 91.2% (inactive)
46 | O=C(CNCCN1CCOCC1)N1c2cccc3cccc(c23)N(C(=O)CNCCN2CCOCC2)C1c1cn(-c2ccccc2)nc1-c1cccc([N+](=O)[O-])c1 | 77.1% (inactive)
47 | C=C(C)[C@@H]1CC[C@]2(C(=O)N[C@H](CO)Cc3ccccc3)CC[C@]3(C)[C@H](CC[C@@H]4[C@@]5(C)CCCNC(C)(C)[C@@H]5CC[C@]43C)[C@@H]12 | -88% (active)
48 | O=C1c2cccc3c(-c4ccc5c(c4)ncn5C4CCCCC4)ccc(c23)C(=O)N1CCO | 98.1% (inactive)
49 | O=C(/C(=C\c1ccc([N+](=O)[O-])cc1)S(=O)Cc1ccc(F)cc1)c1ccc(F)cc1 (stereo not given) | 41% (inactive)
50 | NNC(=O)c1ccc(-n2nc(-c3ccccc3)c3ccccc32)cc1 | 66.1% (inactive)
